Two molecules from PubChem BioAssay (NCATS) can be followed below.

Unmarked numbers belong to inactive results. Inconclusive results are not listed. The source made the active and inactive calls. Unless noted, calls follow the shape of the dose curve; as a rule, active = well fitted curve in the direction sought with a large enough effect; inconclusive = small, poorly fitted or top-dose-only effect, or another doubt; inactive = no such curve, though single readings can be large; an effect the other way counts as inactive or inconclusive. Bounds are passed on as bounds.

Experiment [1] has as its target Lysosomal acid glucosylceramidase (Homo sapiens) (UniProt P04062). As to the kind of experiment: Glucocerebrosidase-p2 (AID 348; in the data active = potency below about 10 µM; also: potency is read from the fitted curve at half-maximal effect). Particulars: purified GBA, blue fluorogenic substrate, 40 min. The method in brief: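 Compounds titrated from 0.6 nM upwards against 0.2 nM enzyme in pH 5.9 citric acid/KH2PO4, taurocholate, tween-20; blue fluorogenic substrate 80 uM, 40 min room temperature, stopped and read Ex 365/Em 440 for AC50.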

Experiment [2] can be described thus: AP1 Signaling Pathway (AID 357; active = well fitted curve in either direction with a large enough effect, not every such curve was filed as active;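 also: ME-180 reporter cells stimulated with EGF at its EC50 level; % is scaled to controls: 0 for no effect and ±100 for the full control effect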). To be noted: ME-180 (cervical carcinoma) AP-1-bla reporter, EGF-induced, beta-lactamase ratio, 5 h; at 7.69 µM (top of the series) unless noted. The method in brief:
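First, ME-180 AP-1-bla cells were cultured overnight at 37 °C in low-serum Opti-MEM. Next, titrated compounds with EC50 EGF were incubated 5 hours. Finally, CCF4 was added for 2.5 hours and the 460/530 nm ratio recorded.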

The target of experiment [3] is Cytochrome P450 1A2 (Homo sapiens) (UniProt P05177). As to the kind of experiment: p450-cyp1a2 (AID 410; calls by dose curve; also: potency is read from the fitted curve at half-maximal effect). The method in brief:
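20nM CYP1A2 with 100uM Luciferin-ME (at Km) in 100mM KPO4; compound preincubated 10 min, NADPH regeneration added, 60 min at room temperature. Luciferin quantified by luminescence after detection reagent; normalized to 57 uM furafylline.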

The nature of experiment [4]: NFAT Signaling Pathway (AID 444; active = well fitted curve in either direction with a large enough effect, not every such curve was filed as active;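 also: carbachol stimulus at about its EC50 of 1 µM final; % is scaled to controls: 0 for no effect and ±100 for the full control effect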). Particulars: Jurkat NFAT-bla M1, carbachol, beta-lactamase ratio, 5 h; at 7.69 µM (top of the series) unless noted. The method in brief:
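Jurkat cells carrying an NFAT-driven β-lactamase reporter and co-transfected muscarinic M1 receptor were treated with compound plus carbachol (1 uM final, an EC50 level) for 5 h at 37 °C. CCF4 loading followed for 1 h at RT; 460/530 nm ratio gave %activity.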

The nature of experiment [5]: Stat Signaling Pathway (AID 446; active = well fitted curve in either direction with a large enough effect, not every such curve was filed as active;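 also: ME-180 cervical cancer cells given 40 pM IL-6 alongside compound; SIE-controlled beta-lactamase reporter measured as 460/530 nm FRET emission ratio; % is scaled to controls: 0 for no effect and ±100 for the full control effect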). The method in brief:
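ME-180 SIE-bla cells; overnight plating; cpd + IL-6 40 pM, 5 h, 37 C; LiveBLAzer 2.5 h RT; 460/530 nm emission ratio. Normalized to 300 pM IL-6 and 125 nM JAK inhibitor controls.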

The target of experiment [6] is Glucocorticoid receptor (Homo sapiens) (UniProt P04150). As to the kind of experiment: GR-GFP Redistribution (AID 450;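 active = compounds whose dose series gives a full or clear partial fitted curve of increased nuclear translocation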; also: potency is read from the fitted curve at half-maximal effect). Particulars: U2OS GR-GFP nuclear translocation, laser cytometry, 2 h.
Experiment [7] has the same target. As to the kind of experiment: GR-EFC Redistribution (AID 451; calls by dose curve; also: potency is read from the fitted curve at half-maximal effect). Particulars: CHO-K1 GR-EFC translocation, beta-gal luminescence, 2 h. The method in brief: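 CHO-K1 cells stably expressing nuclear-localized β-gal enzyme acceptor and GR fused C-terminally to the enzyme donor fragment; ligand-driven nuclear translocation restores β-gal by complementation. Compounds titrated up to 46 uM final, 2 h at 37 °C; luminescence read.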

Experiment [8] addresses Mitogen-activated protein kinase 10 (Mus musculus) (UniProt Q61831). As to the kind of experiment: JNK3 AlphaScreen Assay (AID 530; active = well fitted curve in either direction with a large enough effect, not every such curve was filed as active;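 also: kinase came from lysate of stimulated human HepG2 cells; signal reports phosphorylation of biotinylated GST-cJun 1-79 at Ser73 with 10 µM ATP; % is scaled to controls: 0 for no effect and ±100 for the full control effect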). The method in brief:
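Inhibitors reduce antibody binding to phosphorylated biotin-cJun, lowering AlphaScreen luminescence. Lysates from HepG2 cells pre-activated by IL-1beta plus TNF-alpha supplied JNK3; compounds were titrated.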
(Bead proximity is the source of the signal in Alpha formats.)

The target of experiment [9] is 3',5'-cyclic-AMP phosphodiesterase 4B (Homo sapiens) (UniProt Q07343). As to the kind of experiment: qHTS Assay for Inhibitors of PDE-IV (AID 607; active = well fitted activation curve with a large enough effect in the main read-out, with a control signal flat, not every such curve was filed as active; also: % of control where 0% means no effect). The method in brief:
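ACTOne HEK293 cells carry a modified cAMP-gated CNG channel and express endogenous PDE4; plated 1000 cells/well, compounds up to 22.9 uM final. Membrane-potential dye fluorescence (ex 535/em 590) was read; parental cells received 10 uM forskolin + 100 uM RO 20-1724.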

The target in experiment [10] is Dual specificity protein kinase CLK4 (Homo sapiens) (UniProt Q9HAZ1). As to the kind of experiment: qHTS Assay for Inhibitors of CDC-like Kinase 4 (Kinase-Glo Assay) (AID 1770). Also: % is scaled to controls: 0 for no effect and ±100 for the full control effect; nearly all actives have a fitted effect of over 65% in size. The method in brief: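 Readout: Kinase-Glo luminescence from ATP left after a 4.5 h room-temperature reaction of 25 nM Clk4 with 100 uM RS peptide and 1 uM ATP (final). Buffer: 25 mM Tris pH 7.5, 10 mM MgCl2.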

For experiment [11] the target is unchanged. As to the kind of experiment: qHTS Assay for Inhibitors of CDC-like Kinase 4 (ADP-Glo Assay) (AID 1771). Also: % is scaled to controls: 0 for no effect and ±100 for the full control effect; nearly all actives have a fitted effect of over 70% in size. The method in brief: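 25 nM Clk4 with 100 uM RS repeat peptide and 1 uM ATP (final) in buffer with 2 mM MgCl2, 0.5 mM EGTA, 2.5 mM DTT, 0.01% Triton X-100; 1 h at room temperature; ADP-Glo luminescence for ADP formed.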
Experiment [12] shares this target. As to the kind of experiment: qHTS Assay for Inhibitors of CDC-like Kinase 4 (ADP-FP Assay) (AID 1795).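 Also: recombinant human CLK4 phosphorylating RS repeat peptide at 1 µM ATP; % is scaled to controls: 0 for no effect and ±100 for the full control effect; nearly all actives have a fitted effect of over 60% in size.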 The method in brief: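 FP readout: Orange Transcreener ADP2 tracer (4 nM) plus ADP antibody, read after 30 min at room temperature. Kinase step: 6.25 nM Clk4, 100 uM RS peptide, 1 uM ATP, pH 7.5, 1 h.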
(Quantitative high-throughput screening tests each substance at several concentrations.)

Experiment [13] has as its target Ubiquitin carboxyl-terminal hydrolase 1 (Homo sapiens) (UniProt O94782). As to the kind of experiment: Inhibitors of USP1/UAF1: Pilot qHTS (AID 504865).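 Also: rhodamine fluorescence freed from ubiquitin-rhodamine substrate followed over time; top concentration of the series differs between compounds; % is scaled to controls: 0 for no effect and ±100 for the full control effect; nearly all actives have a fitted effect of over 35% in size.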 The method in brief:
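1nM USP1/UAF1 + cpd, 15 min RT; start w/ Ub-Rho 150nM final; kinetic FL 480/540 nm, 6 reads q60 s. Buffer 50mM HEPES pH 7.8, 0.5mM EDTA, 1mM TCEP, 0.01% Tween-20, 0.1 mg/ml BSA.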

Experiment [14] is described as follows: NCATS anti-infectives library activity on HEK293 viability as a counter-qHTS vs the C. elegans viability qHTS (AID 1745854). The method in brief: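 HEK293 cells (1,500/well) exposed 24 hr at 37C to 1:5 titrations, up to 41.7 uM final; counter-screen to a C. elegans viability qHTS. Viability by CellTiter-Glo luminescence after 10 min at room temperature; digitonin as control.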

Experiment [15] addresses Glutathione peroxidase 1 (Homo sapiens) (UniProt P07203). As to the kind of experiment: Primary qHTS Assay for Inhibitors of Recombinant Selenoprotein Glutathione Peroxidase 1 (GPX1) (AID 1845191). Also: % is scaled to controls: 0 for no effect and ±100 for the full control effect; nearly all actives have a fitted effect of over 65% in size. The method in brief: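 Recombinant GPX1 (10 nM final) was preincubated with compound for 30 min at room temperature, then reacted with 1 mM GSH, 0.5 mM CHP, 0.5 mM NADPH and 100 nM glutathione reductase; NADPH fluorescence (340/450 nm) was read at 0 and 15 min.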

Experiment [16] concerns the target Phospholipid hydroperoxide glutathione peroxidase GPX4 (Homo sapiens) (UniProt P36969). As to the kind of experiment: Primary qHTS Assay for Inhibitors of Recombinant Selenoprotein Glutathione Peroxidase 4 (GPX4) (AID 1845192). Also: potency is read from the fitted curve at half-maximal effect; nearly all actives have a fitted effect of over 65% in size. The method in brief: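 GR-coupled readout: 100 nM GR, 1 mM GSH, 0.5 mM NADPH; NADPH fluorescence (ex 340/em 450 nm) read at t=0 and after 15 min RT. GPX4 200 nM, preincubated 30 min with compound; substrate 0.5 mM CHP.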

Sequence of Dual specificity protein kinase CLK4 (Homo sapiens) (Q9HAZ1 whole entry, looked up): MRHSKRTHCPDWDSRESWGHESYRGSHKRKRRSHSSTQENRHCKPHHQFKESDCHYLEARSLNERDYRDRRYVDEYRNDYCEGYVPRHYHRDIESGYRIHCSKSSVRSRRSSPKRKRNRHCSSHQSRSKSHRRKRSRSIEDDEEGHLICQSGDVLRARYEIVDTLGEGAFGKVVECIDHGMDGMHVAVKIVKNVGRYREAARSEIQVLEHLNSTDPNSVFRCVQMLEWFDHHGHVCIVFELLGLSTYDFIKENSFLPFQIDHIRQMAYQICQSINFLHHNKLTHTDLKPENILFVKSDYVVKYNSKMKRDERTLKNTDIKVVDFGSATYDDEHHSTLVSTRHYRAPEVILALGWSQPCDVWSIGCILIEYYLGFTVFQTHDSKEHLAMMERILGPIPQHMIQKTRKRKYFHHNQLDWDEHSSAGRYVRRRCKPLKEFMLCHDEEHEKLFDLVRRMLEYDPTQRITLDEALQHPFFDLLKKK
Sequence of Glucocorticoid receptor (Homo sapiens) (P04150 whole entry, looked up, the tested form may be a part): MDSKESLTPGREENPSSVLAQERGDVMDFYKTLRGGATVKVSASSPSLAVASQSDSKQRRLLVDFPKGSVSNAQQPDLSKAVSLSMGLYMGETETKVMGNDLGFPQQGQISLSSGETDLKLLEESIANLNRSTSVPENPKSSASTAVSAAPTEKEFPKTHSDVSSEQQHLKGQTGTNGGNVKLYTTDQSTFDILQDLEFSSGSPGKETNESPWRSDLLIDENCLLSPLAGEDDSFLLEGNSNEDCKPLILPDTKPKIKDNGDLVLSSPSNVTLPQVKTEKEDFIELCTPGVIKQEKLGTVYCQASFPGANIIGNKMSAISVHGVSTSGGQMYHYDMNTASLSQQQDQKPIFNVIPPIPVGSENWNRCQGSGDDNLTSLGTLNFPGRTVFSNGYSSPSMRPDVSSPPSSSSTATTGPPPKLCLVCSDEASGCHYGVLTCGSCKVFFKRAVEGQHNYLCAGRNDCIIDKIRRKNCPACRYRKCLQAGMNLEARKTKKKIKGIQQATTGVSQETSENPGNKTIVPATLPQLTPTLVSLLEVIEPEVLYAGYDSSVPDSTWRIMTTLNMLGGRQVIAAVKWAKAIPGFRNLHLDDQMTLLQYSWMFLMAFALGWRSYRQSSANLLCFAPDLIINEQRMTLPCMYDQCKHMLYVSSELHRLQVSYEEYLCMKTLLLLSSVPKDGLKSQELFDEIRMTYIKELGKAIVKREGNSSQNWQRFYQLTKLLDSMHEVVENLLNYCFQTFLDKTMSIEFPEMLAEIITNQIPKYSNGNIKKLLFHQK
Sequence of Glutathione peroxidase 1 (Homo sapiens) (P07203 whole entry, looked up): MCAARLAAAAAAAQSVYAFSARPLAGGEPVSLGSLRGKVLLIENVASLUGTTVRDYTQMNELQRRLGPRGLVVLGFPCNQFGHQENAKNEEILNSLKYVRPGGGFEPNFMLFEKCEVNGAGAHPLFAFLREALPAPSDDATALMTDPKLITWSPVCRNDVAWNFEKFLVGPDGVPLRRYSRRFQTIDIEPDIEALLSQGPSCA
Sequence of Lysosomal acid glucosylceramidase (Homo sapiens) (P04062 whole entry, looked up): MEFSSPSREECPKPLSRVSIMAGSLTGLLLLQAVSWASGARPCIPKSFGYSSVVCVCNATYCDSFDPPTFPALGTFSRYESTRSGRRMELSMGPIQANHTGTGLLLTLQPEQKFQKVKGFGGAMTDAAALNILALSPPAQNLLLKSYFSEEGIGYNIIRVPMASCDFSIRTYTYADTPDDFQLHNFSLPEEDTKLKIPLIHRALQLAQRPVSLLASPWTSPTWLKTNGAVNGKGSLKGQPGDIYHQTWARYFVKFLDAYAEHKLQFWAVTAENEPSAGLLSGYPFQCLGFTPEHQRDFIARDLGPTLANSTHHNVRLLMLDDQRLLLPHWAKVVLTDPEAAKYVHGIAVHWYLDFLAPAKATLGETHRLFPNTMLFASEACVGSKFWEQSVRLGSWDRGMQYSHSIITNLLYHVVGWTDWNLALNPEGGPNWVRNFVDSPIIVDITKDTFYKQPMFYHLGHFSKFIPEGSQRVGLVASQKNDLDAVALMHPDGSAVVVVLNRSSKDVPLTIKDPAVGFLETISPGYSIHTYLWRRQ
Sequence of 3',5'-cyclic-AMP phosphodiesterase 4B (Homo sapiens) (Q07343 whole entry, looked up): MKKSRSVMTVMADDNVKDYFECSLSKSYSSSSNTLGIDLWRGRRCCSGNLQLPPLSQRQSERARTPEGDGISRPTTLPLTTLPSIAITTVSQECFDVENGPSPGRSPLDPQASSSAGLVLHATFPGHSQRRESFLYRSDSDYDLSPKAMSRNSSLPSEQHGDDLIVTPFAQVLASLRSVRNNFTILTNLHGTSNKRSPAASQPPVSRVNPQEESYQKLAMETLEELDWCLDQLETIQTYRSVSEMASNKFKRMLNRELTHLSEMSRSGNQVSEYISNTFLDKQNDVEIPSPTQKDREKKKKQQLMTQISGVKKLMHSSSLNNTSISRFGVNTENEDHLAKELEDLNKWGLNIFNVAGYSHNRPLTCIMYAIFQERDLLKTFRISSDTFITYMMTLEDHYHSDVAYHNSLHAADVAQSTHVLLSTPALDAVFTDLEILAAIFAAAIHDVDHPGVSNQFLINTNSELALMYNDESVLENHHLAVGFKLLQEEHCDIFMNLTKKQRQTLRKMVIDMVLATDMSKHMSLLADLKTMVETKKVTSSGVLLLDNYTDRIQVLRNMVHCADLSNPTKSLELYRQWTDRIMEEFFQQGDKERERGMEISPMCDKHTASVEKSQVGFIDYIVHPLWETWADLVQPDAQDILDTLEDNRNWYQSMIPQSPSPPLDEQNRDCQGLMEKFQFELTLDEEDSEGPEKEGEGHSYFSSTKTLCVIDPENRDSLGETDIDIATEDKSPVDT
Sequence of Ubiquitin carboxyl-terminal hydrolase 1 (Homo sapiens) (O94782 whole entry, looked up): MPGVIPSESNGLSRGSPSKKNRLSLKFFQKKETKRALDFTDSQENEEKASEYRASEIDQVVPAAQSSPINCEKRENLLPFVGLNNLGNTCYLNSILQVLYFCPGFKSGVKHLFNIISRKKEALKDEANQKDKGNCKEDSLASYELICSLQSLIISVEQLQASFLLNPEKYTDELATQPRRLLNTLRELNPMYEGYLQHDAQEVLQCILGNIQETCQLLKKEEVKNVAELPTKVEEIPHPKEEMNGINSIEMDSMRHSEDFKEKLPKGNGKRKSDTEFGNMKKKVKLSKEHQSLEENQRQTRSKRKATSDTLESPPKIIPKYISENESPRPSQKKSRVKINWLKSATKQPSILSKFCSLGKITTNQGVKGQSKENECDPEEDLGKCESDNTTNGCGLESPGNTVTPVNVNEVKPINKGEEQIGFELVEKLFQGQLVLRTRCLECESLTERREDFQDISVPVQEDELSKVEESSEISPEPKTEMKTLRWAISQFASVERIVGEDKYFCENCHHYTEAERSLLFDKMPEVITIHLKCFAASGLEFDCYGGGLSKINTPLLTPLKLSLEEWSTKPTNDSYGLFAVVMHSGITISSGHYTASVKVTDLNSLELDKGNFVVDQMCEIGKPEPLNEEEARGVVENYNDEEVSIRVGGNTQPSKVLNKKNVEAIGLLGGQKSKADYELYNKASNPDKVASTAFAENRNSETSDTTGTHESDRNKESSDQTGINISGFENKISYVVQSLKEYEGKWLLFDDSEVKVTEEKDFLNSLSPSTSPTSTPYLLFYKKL
Sequence of Phospholipid hydroperoxide glutathione peroxidase GPX4 (Homo sapiens) (P36969 whole entry, looked up): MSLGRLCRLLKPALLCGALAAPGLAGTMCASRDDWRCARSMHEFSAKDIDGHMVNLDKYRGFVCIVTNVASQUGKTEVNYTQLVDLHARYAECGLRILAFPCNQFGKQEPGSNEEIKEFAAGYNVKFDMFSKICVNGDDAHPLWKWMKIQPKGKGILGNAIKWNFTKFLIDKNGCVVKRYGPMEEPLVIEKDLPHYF
Sequence of Cytochrome P450 1A2 (Homo sapiens) (P05177 whole entry, looked up): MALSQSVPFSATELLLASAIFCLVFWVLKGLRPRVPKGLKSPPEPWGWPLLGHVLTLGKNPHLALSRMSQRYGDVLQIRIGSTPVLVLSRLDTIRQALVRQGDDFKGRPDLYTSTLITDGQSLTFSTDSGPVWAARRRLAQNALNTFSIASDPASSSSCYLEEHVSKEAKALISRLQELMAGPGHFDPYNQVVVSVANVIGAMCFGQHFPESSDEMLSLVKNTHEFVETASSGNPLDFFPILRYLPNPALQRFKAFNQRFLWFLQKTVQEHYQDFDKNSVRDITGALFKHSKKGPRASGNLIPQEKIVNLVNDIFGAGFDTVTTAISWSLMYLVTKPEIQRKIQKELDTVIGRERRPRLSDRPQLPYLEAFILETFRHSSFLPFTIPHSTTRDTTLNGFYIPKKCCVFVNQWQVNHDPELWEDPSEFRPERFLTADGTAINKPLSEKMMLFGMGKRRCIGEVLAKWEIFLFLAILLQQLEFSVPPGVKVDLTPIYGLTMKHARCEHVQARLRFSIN

With `Cn1c(=O)c(-c2ccc(Cl)cc2)nc2cncnc21`, the Potency was greater than 11.4 µM in experiment [1], 0.0251 µM (active) in experiment [3], greater than 9.22 µM in [6] and greater than 46 µM in [7]. Besides, the activity change, negative = inhibition was -6.64% in [2] and -0.619% in experiment [4]. For the same molecule, the molecule was called inactive in experiment [5]. Moreover, the Potency result in experiment [8], in experiment [9], in experiment [10], in experiment [11], in [12] and in [13] was “inactive” in each case.

Take `COC(=O)N[C@H](C(=O)N1CC2(CC2)C[C@H]1c1ncc(-c2ccc3c(c2)C(F)(F)c2cc(-c4ccc5nc([C@@H]6[C@H]7CC[C@H](C7)N6C(=O)[C@@H](NC(=O)OC)C(C)C)[nH]c5c4)ccc2-3)[nH]1)C(C)C`: the Potency result in experiment [14] and in [15] was “inactive” each time. For the same molecule, the Potency in [16] is 3.55 µM (active).
